“And” between values parts separate entries of the source, which are not always exact repeats. Identical values can stand only once. Results filed as inconclusive are left out. The source made the active and inactive calls. The call rests on the fitted dose curve; in most records, active means well fitted curve in the direction sought with a large enough effect; inconclusive means small, poorly fitted or top-dose-only effect, or another doubt; inactive means no such curve, though single readings can be large; an effect the other way counts as inactive or inconclusive.
Legend:
[1] = qHTS of pediatric cancer cell lines to identify multiple opportunities for drug repurposing: Primary screen for U-2 OS cells (AID 1347096); further: nearly all actives have a fitted effect of over 50% in size; further: potency means the concentration at half of the fitted maximal effect
Summary of the method: (§1)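 Cells (500-1,000/well) rested 5 h, then received compounds for 48 h; metabolically active cells were measured by CellTiter-Glo luminescence. Final concentrations spanned up to 46 µM (MIPE, 11-point) or 0.59 nM-46 µM (NPC, 8-point) in primary screens, 11-point in follow-ups.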

[2] = qHTS of pediatric cancer cell lines to identify multiple opportunities for drug repurposing: Primary screen for Saos-2 cells (AID 1347097); further: nearly all actives have a fitted effect of over 40% in size; further: potency means the concentration at half of the fitted maximal effect
Summary of the method: (§2)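 Primary screen of approved and investigational compounds on cells in growth media at 37 degrees C, 5% CO2. MIPE set at 11-point and NPC set at 8-point dilutions; viability scored by ATP-based luminescence at 48 hours.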

[3] = qHTS of pediatric cancer cell lines to identify multiple opportunities for drug repurposing: Primary screen for SK-N-SH cells (AID 1347098); further: nearly all actives have a fitted effect of over 65% in size; further: potency means the concentration at half of the fitted maximal effect
Summary of the method: as §1

[4] = qHTS of pediatric cancer cell lines to identify multiple opportunities for drug repurposing: Primary screen for NB1643 cells (AID 1347099); further: nearly all actives have a fitted effect of over 50% in size; further: potency means the concentration at half of the fitted maximal effect
Summary of the method: as §2

[5] = qHTS of pediatric cancer cell lines to identify multiple opportunities for drug repurposing: Primary screen for LAN-5 cells (AID 1347100); further: potency means the concentration at half of the fitted maximal effect
Summary of the method: as §1

[6] = qHTS of pediatric cancer cell lines to identify multiple opportunities for drug repurposing: Primary screen for BT-12 cells (AID 1347101); further: nearly all actives have a fitted effect of over 25% in size; further: potency means the concentration at half of the fitted maximal effect
Summary of the method: as §1

[7] = qHTS of pediatric cancer cell lines to identify multiple opportunities for drug repurposing: Primary screen for Rh18 cells (AID 1347102); further: nearly all actives have a fitted effect of over 65% in size; further: potency means the concentration at half of the fitted maximal effect
Summary of the method: as §1

[8] = qHTS of pediatric cancer cell lines to identify multiple opportunities for drug repurposing: Primary screen for OHS-50 cells (AID 1347103); further: nearly all actives have a fitted effect of over 40% in size; further: potency means the concentration at half of the fitted maximal effect
Summary of the method: as §1

[9] = qHTS of pediatric cancer cell lines to identify multiple opportunities for drug repurposing: Primary screen for RD cells (AID 1347104); further: nearly all actives have a fitted effect of over 55% in size; further: potency means the concentration at half of the fitted maximal effect
Summary of the method: as §2

[10] = qHTS of pediatric cancer cell lines to identify multiple opportunities for drug repurposing: Primary screen for MG 63 (6-TG R) cells (AID 1347105); further: nearly all actives have a fitted effect of over 50% in size
Summary of the method: as §2

Measured: Potency

Cc1noc(NS(=O)(=O)c2ccc(N)cc2)c1C
not listed: [10]
inactive: all other assays above

CCN(C)C(=O)Oc1cccc([C@H](C)N(C)C)c1
inactive: all assays above

NC(=O)N1c2ccccc2CC(=O)c2ccccc21
not listed: [10]
inactive: all other assays above

Cn1c(=O)c2c(ncn2CC(O)CO)n(C)c1=O (centres undefined)
inactive: all assays above

Cc1ncc([N+](=O)[O-])n1CCO
inactive: all assays above

COC(c1ccccc1)(c1ccccc1)[C@H](Oc1nc(C)cc(C)n1)C(=O)O
not listed: [10]
inactive: all other assays above

COCCCOc1cc(C[C@@H](C[C@H](N)[C@@H](O)C[C@H](C(=O)NCC(C)(C)C(N)=O)C(C)C)C(C)C)ccc1OC
inactive: all assays above

CS(=O)(=O)c1ccc([C@@H](O)[C@@H](CO)NC(=O)C(Cl)Cl)cc1
inactive: all assays above

NS(=O)(=O)c1cc2c(cc1Cl)NC(C(Cl)Cl)NS2(=O)=O (centres undefined)
inactive: all assays above

CC(N)C12CC3CC(CC(C3)C1)C2 (centres undefined)
not listed: [10]
inactive: all other assays above

CNC(=O)c1cc(Oc2ccc(NC(=O)Nc3ccc(Cl)c(C(F)(F)F)c3)cc2)ccn1
active: [1] 18.7 µM | [2] 18.7 µM | [3] 19.2 µM and 15.4 µM | [4] 4.69 µM | [5] 20.9 µM | [6] 17.2 µM | [7] 18.7 µM | [8] 15.3 µM and 15.5 µM | [9] 18.7 µM and 23.7 µM

CCCN[C@H]1CCc2nc(N)sc2C1
inactive: all assays above

NCCCC(O)(P(=O)(O)O)P(=O)(O)O
inactive: all assays above

COc1ccc2c(c1)c(CC(=O)OCC(=O)O)c(C)n2C(=O)c1ccc(Cl)cc1
inactive: all assays above

CCOc1cc(N)c(Cl)cc1C(=O)NCC1CN(Cc2ccc(F)cc2)CCO1 (centres undefined)
inactive: all assays above

CN1CCN(c2c(F)cc3c(=O)c(C(=O)O)cn4c3c2OCN4C)CC1
inactive: all assays above

CN(CCOc1ccc(CC2SC(=O)NC2=O)cc1)c1ccccn1 (centres undefined)
inactive: all assays above

CC1=C(C(=O)O)N2C(=O)[C@@H](NC(=O)C(N)c3ccccc3)[C@H]2SC1 (some centres undefined)
not listed: [10]
inactive: all other assays above

CN(C)CCc1c[nH]c2ccc(CS(=O)(=O)N3CCCC3)cc12
inactive: all assays above

Source: PubChem BioAssay (NCATS)
